The results in this text go back to PubChem BioAssay (NCATS).

Results filed as inconclusive are left out. Active and inactive are the calls of the source. The call rests on the fitted dose curve; in most records, active means well fitted curve in the direction sought with a large enough effect; inconclusive means small, poorly fitted or top-dose-only effect, or another doubt; inactive means no such curve, though single readings can be large; an effect the other way counts as inactive or inconclusive.

Assay [1] is described as follows: Quantitative High-Throughput drug screen in 47 multiple myeloma cell lines against the NCATS MIPE library collection: KHM11_PLB cell viability assay (AID 1918962). Further: nearly all actives have a fitted effect of over 35% in size. Further: potency means the concentration at half of the fitted maximal effect. The method, boiled down: (§1)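 Myeloma cell lines, 500 cells per well, exposed to MIPE 4.0 library compounds for 48 h at 37C, 5% CO2. Viability from ATP by CellTiter-Glo luminescence; normalised to DMSO (100%) and media-only (0%) wells.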

Assay [2] in a line: Quantitative High-Throughput drug screen in 47 multiple myeloma cell lines against the NCATS MIPE library collection: JIM3_ECACC cell viability assay (AID 1918963; further: nearly all actives have a fitted effect of over 35% in size; further: potency means the concentration at half of the fitted maximal effect). The method, boiled down:
as §1

Assay [3] in a line: Quantitative High-Throughput drug screen in 47 multiple myeloma cell lines against the NCATS MIPE library collection: JIM1_ECACC cell viability assay (AID 1918964; further: potency means the concentration at half of the fitted maximal effect). The essentials: (§2)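 CellTiter-Glo ATP luminescence gave viability after 48 h compound treatment at 37C of 500 multiple myeloma cells per well. Normalisation used DMSO-only wells as 100% and media-only wells as 0% viability; primary qHTS of approved and investigational drugs.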

A short description of assay [4]: Quantitative High-Throughput drug screen in 47 multiple myeloma cell lines against the NCATS MIPE library collection: INA6_PLB cell viability assay (AID 1918965; further: nearly all actives have a fitted effect of over 55% in size; further: potency means the concentration at half of the fitted maximal effect). The method, boiled down:
as §1

Assay [5] can be described thus: Quantitative High-Throughput drug screen in 47 multiple myeloma cell lines against the NCATS MIPE library collection: JJN3_DSMZ cell viability assay (AID 1918966; further: nearly all actives have a fitted effect of over 50% in size; further: potency means the concentration at half of the fitted maximal effect). The method, boiled down: as §2
Assay [6] in a line: Quantitative High-Throughput drug screen in 47 multiple myeloma cell lines against the NCATS MIPE library collection: H1112_PLB cell viability assay (AID 1918967; further: nearly all actives have a fitted effect of over 30% in size; further: potency means the concentration at half of the fitted maximal effect). The essentials: as §2
The nature of assay [7]: Quantitative High-Throughput drug screen in 47 multiple myeloma cell lines against the NCATS MIPE library collection: Karpas25_ECACC cell viability assay (AID 1918968; further: nearly all actives have a fitted effect of over 35% in size; further: potency means the concentration at half of the fitted maximal effect). The method, boiled down: as §2
A short description of assay [8]: Quantitative High-Throughput drug screen in 47 multiple myeloma cell lines against the NCATS MIPE library collection: KMS12BM_JCRB cell viability assay (AID 1918971). Further: nearly all actives have a fitted effect of over 35% in size. Further: potency means the concentration at half of the fitted maximal effect. The method, boiled down: (§3)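 Myeloma cells (500 per well) were exposed to MIPE 4.0 compounds by pin transfer and incubated 48 hours at 37C, 5% CO2. Viability was read as ATP by CellTiter-Glo luminescence, normalised to DMSO (100%) and media-only (0%) wells.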

Assay [9] is described as follows: Quantitative High-Throughput drug screen in 47 multiple myeloma cell lines against the NCATS MIPE library collection: KMS12PE_JCRB cell viability assay (AID 1918972). Further: nearly all actives have a fitted effect of over 30% in size. Further: potency means the concentration at half of the fitted maximal effect. The essentials: as §1
Assay [10] in a line: Quantitative High-Throughput drug screen in 47 multiple myeloma cell lines against the NCATS MIPE library collection: KMS20_JCRB cell viability assay (AID 1918973). Further: nearly all actives have a fitted effect of over 45% in size. Further: potency means the concentration at half of the fitted maximal effect. The method, boiled down:
as §2

The nature of assay [11]: Quantitative High-Throughput drug screen in 47 multiple myeloma cell lines against the NCATS MIPE library collection: KMS26_JCRB cell viability assay (AID 1918975). Further: nearly all actives have a fitted effect of over 45% in size. Further: potency means the concentration at half of the fitted maximal effect. The method, boiled down: as §3
Assay [12] is described as follows: Quantitative High-Throughput drug screen in 47 multiple myeloma cell lines against the NCATS MIPE library collection: MOLP8_DSMZ cell viability assay (AID 1918977). Further: nearly all actives have a fitted effect of over 45% in size. Further: potency means the concentration at half of the fitted maximal effect. The essentials: (§4)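 500 cells/well per myeloma line exposed to pinned MIPE 4.0 compounds for 48 h at 37 °C, 5% CO2. Viability read as ATP by CellTiter-Glo luminescence, normalised to DMSO-only (100%) and media-only (0%) wells.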

Assay [13] is described as follows: Quantitative High-Throughput drug screen in 47 multiple myeloma cell lines against the NCATS MIPE library collection: NCIH929_DSMZ cell viability assay (AID 1918978). Further: nearly all actives have a fitted effect of over 35% in size. Further: potency means the concentration at half of the fitted maximal effect. The essentials:
as §4

The nature of assay [14]: Quantitative High-Throughput drug screen in 47 multiple myeloma cell lines against the NCATS MIPE library collection: OCIMY1_PLB cell viability assay (AID 1918979). Further: nearly all actives have a fitted effect of over 35% in size. Further: potency means the concentration at half of the fitted maximal effect. The method, boiled down:
as §4

A short description of assay [15]: Quantitative High-Throughput drug screen in 47 multiple myeloma cell lines against the NCATS MIPE library collection: MM1S_ATCC cell viability assay (AID 1918980). Further: potency means the concentration at half of the fitted maximal effect; nearly all actives have a fitted effect of over 45% in size. The essentials:
as §4

Assay [16] in a line: Quantitative High-Throughput drug screen in 47 multiple myeloma cell lines against the NCATS MIPE library collection: MM1R_ATCC cell viability assay (AID 1918981). Further: nearly all actives have a fitted effect of over 35% in size. Further: potency means the concentration at half of the fitted maximal effect. The method, boiled down:
as §4

Assay [17] can be described thus: Quantitative High-Throughput drug screen in 47 multiple myeloma cell lines against the NCATS MIPE library collection: KMS27_JCRB cell viability assay (AID 1918970). Further: nearly all actives have a fitted effect of over 30% in size. Further: potency means the concentration at half of the fitted maximal effect. The following applies: KMS27 myeloma cells, CellTiter-Glo ATP viability, 48 h; viability (% of DMSO): at 45.8 µM (top of the series). The method, boiled down:
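CellTiter-Glo luminescence after 48 h drug exposure at 37 °C; 500 cells/well, 1536-well format, pin-tool compound addition; DMSO = 100%, media-only = 0% viability.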

Assay [18] in a line: Quantitative High-Throughput drug screen in 47 multiple myeloma cell lines against the NCATS MIPE library collection: KMS21BM_JCRB cell viability assay (AID 1918974). Further: potency means the concentration at half of the fitted maximal effect. The following applies: ATP luminescence, 48 h; viability: at 45.8 µM (top of the series). The method, boiled down:
as §2

Assay [19] can be described thus: Quantitative High-Throughput drug screen in 47 multiple myeloma cell lines against the NCATS MIPE library collection: MMM1_PLB cell viability assay (AID 1918976). The essentials: as §4
Assay [20] is described as follows: Quantitative High-Throughput drug screen in 47 multiple myeloma cell lines against the NCATS MIPE library collection: Karpas417_ECACC cell viability assay (AID 1918961). The following applies: Karpas417 myeloma viability, CellTiter-Glo ATP luminescence, 48 h; viability (% of DMSO): at 45.8 µM (top of the series). The essentials: as §1

As to `O=C(C=CC#Cc1cccc(NS(=O)(=O)c2ccccc2)c1)NO`, the Potency in [1] was 2350 nM (active); in [2] it was 5260 nM (active); in assay [3], 1320 nM (active); in assay [4], 743 nM (active); in assay [5], 2350 nM (active); in assay [6], 2960 nM (active). In addition, the Potency in [7] was 833 nM (active); in assay [8] it was 1480 nM (active); in assay [9] it was 1180 nM (active); in [10], 2350 nM (active); in assay [11] it was 3320 nM (active); in assay [12], 935 nM (active). Further, the Potency in assay [13] is 1180 nM (active); in assay [14], 2960 nM (active); in assay [15] it was 1870 nM (active); in assay [16], 1480 nM (active).

For the molecule `C=CC(=O)Nc1cccc(Nc2nc(NC3CCC(N(C)C)CC3)nc3c2ncn3C(C)C)c1` (stereo unspecified), the Potency was 372 nM (active) in assay [1]; 332 nM (active) in assay [2]; 1 nM (active) in [3]; 296 nM (active) in assay [4]; 10.5 nM (active) in assay [5]; 41.8 nM (active) in assay [6]. For the same molecule, the Potency in assay [7] was 29.6 nM (active); in assay [17], 10.5 nM (active); in assay [8] it was 469 nM (active); in assay [9] it was 11.8 nM (active); in assay [10], 93.5 nM (active); in assay [18], 16.6 nM (active). The Potency in [11] was 235 nM (active); in assay [19], 1050 nM (active); in [12], 166 nM (active); in assay [13], 37.2 nM (active); in assay [14] it was 4690 nM (active); in [15] it was 41.8 nM (active). Besides, in assay [16], the Potency is 187 nM (active).

Regarding `COC(=O)[C@@H]1CC2=CC(=O)CC[C@]2(C)[C@@]23O[C@@H]2C[C@@]2(C)[C@H](CC[C@@]24CCC(=O)O4)[C@@H]13`, the Potency entry in [1], in [2], in [3], in [4], in assay [6] and in assay [7] was “inactive” in each case. In addition, the Potency result in [17], in assay [9], in assay [10], in assay [12], in assay [13] and in assay [16] was “inactive” throughout.

For `CC[C@@]1([C@@H]2O[C@@H]([C@H]3O[C@@](O)(CO)[C@H](C)C[C@H]3C)C[C@H]2C)CC[C@H]([C@]2(C)CC[C@]3(C[C@H](O)[C@@H](C)[C@@H]([C@@H](C)[C@@H](OC)[C@H](C)C(=O)O)O3)O2)O1`, the Potency in assay [1] was 512 nM (active); in [2], 229 nM (active); in [3], 64.5 nM (active); in [4], 257 nM (active); in [5], 257 nM (active); in assay [7] it was 3230 nM (active). For the same molecule, the Potency is 45.7 nM (active) in assay [8]; 91.1 nM (active) in assay [9]; 51.2 nM (active) in [10]; 182 nM (active) in [11]; 575 nM (active) in assay [19]; 204 nM (active) in assay [12]. The figures for the Potency in [13], in assay [15] and in [16] were 288 nM (active), 182 nM (active) and 229 nM (active), respectively.

With `CN(C)c1ccc2cc(C(=O)N[C@@H](CCCN=C(N)CCl)C(=O)NCc3ccccc3)ccc2c1`, the Potency in [1] was 16600 nM (active); in assay [2], 11800 nM (active); in assay [3], 3720 nM (active); in assay [4] it was 9350 nM (active); in assay [5], 1050 nM (active); in assay [6] it was 20900 nM (active). Also, the Potency in assay [7] is 13200 nM (active); in [17], 1480 nM (active); in assay [8] it was 11800 nM (active); in assay [9] it was 7430 nM (active); in assay [10], 8330 nM (active); in [11] it was 6620 nM (active). For the same molecule, the Potency in assay [19] is 18700 nM (active); in assay [12], 9350 nM (active); in [13], 16600 nM (active); in [15], 1180 nM (active); in assay [16], 4690 nM (active).

On to `CCCNS(=O)(=O)Nc1ncnc(OCCOc2ncc(Br)cn2)c1-c1ccc(Br)cc1`, for which the Potency result in [1], in [2], in assay [3], in [4], in assay [5] and in assay [6] was “inactive” in each case. Moreover, the Potency entry in [7], in [17], in [8], in assay [9], in assay [12] and in assay [13] was “inactive” in each case. The Potency result in assay [14] and in [16] was “inactive” throughout.

Turning to `O=C(C[C@@H]1CC=CCCC(=O)O[C@H](c2ccccc2)CNC1=O)NCc1ccc(Cl)cc1`, in assay [20], the viability (% of DMSO) is 118% (active). Moreover, the Potency result in assay [5], in [7], in assay [11], in assay [12], in [14] and in [16] was “inactive” throughout. Moreover, the Potency in assay [6] is 4690 nM (active); in assay [15], 16600 nM (active).

As to `CC(=O)OCC(=O)[C@@]1(O)CC[C@H]2[C@@H]3CCC4=CC(=O)CC[C@]4(C)[C@@H]3C(=O)C[C@@]21C`, the Potency entry in [1], in assay [2], in assay [3], in assay [5], in [6] and in assay [7] was “inactive” throughout. For the same molecule, the Potency result in [17], in [8], in assay [9], in assay [10], in assay [11] and in assay [12] was “inactive” throughout. Besides, the Potency entry in [13], in assay [14] and in assay [16] was “inactive” throughout.

On to `C=CC(=O)Nc1ccc2ncnc(Nc3ccc(OCc4cccc(F)c4)c(Cl)c3)c2c1`, for which the Potency in [1] was 6620 nM (active); in assay [2] it was 743 nM (active); in assay [3], 41.8 nM (active); in assay [4], 662 nM (active); in assay [5], 18700 nM (active); in assay [6] it was 1050 nM (active). The Potency was 1870 nM (active) in assay [7]; 418 nM (active) in [8]; 74.3 nM (active) in assay [9]; 9350 nM (active) in [11]; 18700 nM (active) in [19]; 6620 nM (active) in assay [12]. In addition, the figures for the Potency in [13], in assay [15] and in assay [16] were 4180 nM (active), 1660 nM (active) and 8330 nM (active), respectively. The viability (% of DMSO) in assay [17] was 70.4% (active).

Turning to `CCOC(=O)[C@H](CCc1ccccc1)N[C@@H](C)C(=O)N1[C@@H](C(=O)O)C[C@H]2CCC[C@@H]21`, the Potency was 9350 nM (active) in assay [1]; 13200 nM (active) in [2]; 5260 nM (active) in [3]; 7430 nM (active) in [4]; 14800 nM (active) in assay [6]; 7430 nM (active) in [7]. The Potency is 7430 nM (active) in assay [17]; 7430 nM (active) in assay [9]; 4690 nM (active) in [10]; 18700 nM (active) in assay [19]; 7430 nM (active) in assay [13]; 26400 nM (active) in assay [14]. The Potency in assay [16] was 16600 nM (active).
